In all, about 360,000 compounds went through this assay and about 7,500 (2.1%) were called active. Where a call stands in place of a potency, no number is given. Not shown: some 8% with an inconclusive outcome. The sample holds actives, similar compounds and a random draw of the others, so the mix is not that of the screen. Calls come from the whole dose curve; as a rule, active = well fitted cell-killing curve with a large enough effect; inconclusive = small, poorly fitted or top-dose-only effect, or effect the other way, or another doubt; inactive = no such curve, though single readings can be large or run the other way.
Assay: qHTS for induction of synthetic lethality in tumor cells producing 2HG: qHTS for the HT-1080-IDH1KD cell line
Details: HT-1080 IDH1 knockdown viability, ATP luminescence, 48 h; series mostly up to 46.1 µM
Summary of the method: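 Using the IDH1-knockdown HT-1080 line run in the same batch and compound series as the NT line, viability after 48 h at 37 °C was determined by CellTiter-Glo luminescence and expressed as % activity.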
Potency is the fitted concentration of half-maximal effect.

| Structure (SMILES) | Potency | activity, negative = toxicity |
| --- | --- | --- |
| COc1cc(/C=C/C(=O)N2c3ccccc3Sc3ccc(C(F)(F)F)cc32)cc(OC)c1OC | inactive | – |
| CN(CCO)C(=O)c1nc[nH]c1C(=O)N(C)Cc1ccccc1 | inactive | – |
| Cc1cc(=O)c2ccc(NC(=O)c3ccccc3)cc2[nH]1 | inactive | – |
| CC(C)(C)CC(=O)Nc1nc(C(N)Cc2ccc(C(F)(F)F)cc2)cs1 (stereo unspecified) | 18.4 µM (active) | – |
| O=C(Nc1ccon1)c1nc[nH]c1C(=O)NCc1ccccc1 | 2.59 µM (active) | – |
| COc1ccc(-c2csc(Nc3cccc(C)n3)n2)cc1OC | inactive | – |
| Cc1cccc(C=CC(=O)c2ccc(Cl)cc2)c1 | inactive | – |
| O=C(Nc1nnc(C2CC2)s1)c1ccccn1 | 5.01 µM (active) | – |
| COc1ccccc1NC1=NC(c2ccc(Cl)cc2)N=C(N)N1 (stereo unspecified) | 5.62 µM (active) | – |
| Cc1ccc(C)c(S(=O)(=O)N2CCN(c3ncnc4sccc34)CC2)c1 | 4.61 µM (active) | – |
| C=CCNc1cnn(-c2ccc(C)cc2)c(=O)c1Cl | – | 5.14% [at 9.24 µM] (inactive) |
| CC(C)NC(=O)c1ccc(Cl)cc1Cl | inactive | – |
| CCC(=O)N1CCCC1(C)C(=O)Nc1ccc2c(c1)CCN2C(C)=O (stereo unspecified) | inactive | – |
| Cc1ccc(NC(=S)N(CCCN2CCC(C)CC2)Cc2ccco2)cc1 | inactive | – |
| COc1cc(CCN=Cc2ccccc2O)c([N+](=O)[O-])cc1OC | inactive | – |
| COc1ccc(-c2c(-c3ccc(OC)cc3O)nc(C)nc2C(F)(F)F)cc1 | inactive | – |

| Structure (SMILES) | Potency | activity, negative = toxicity |
| --- | --- | --- |
| COc1ccc(-c2nnc(-c3ccc4ccccc4c3)o2)cc1 | inactive | – |
| COc1ccc(CCNS(=O)(=O)c2cccc3cccnc23)cc1OC | inactive | – |
| CCCCCCN1C[C@@H](O)[C@H](n2cc(COC(=O)c3ccccc3)nn2)C[C@@H]1c1ccc(Cl)cc1 | inactive | – |
| COc1cc2nc(N3CCCN(C)CC3)nc(NC(C)C)c2cc1OC | inactive | – |
| O=C(Nc1ccc(F)cc1)Nc1nnc([C@H]2C[C@H](O)[C@@H](CO)O2)s1 | inactive | – |
| O=[N+]([O-])c1ccc(C=Nc2ccc(Cl)cc2Cl)s1 | 11.2 µM (active) | – |
| Cc1ccccc1S(=O)(=O)NC(=O)C1(C)CCN1C(=O)C1(c2ccccc2)CCCC1 (stereo unspecified) | inactive | – |
| CC1(C(=O)Nc2ccc3c(c2)OCCO3)CN(S(C)(=O)=O)CC(=O)N1Cc1cccc(F)c1 (stereo unspecified) | inactive | – |
| O=[N+]([O-])c1ccc(N2CCOCC2)cc1 | inactive | – |
| COc1ccc(CNC(=O)/C(C#N)=C/c2cccc(OC)c2OC)cc1 | 25.9 µM (active) | – |
| Cc1ccc(-c2nc3ccccn3c2Nc2ccc(F)cc2)o1 | inactive | – |
| CC(C)C[C@H]1CN([C@@H](Cc2ccccc2)CN2CCC[C@@H]2CN2C(=O)C(=O)NC[C@@H]2Cc2ccc(O)cc2)C(=O)C(=O)N1CCc1ccccc1 | inactive | – |
| O=C(NCc1ccc(F)cc1)c1cc(C2CCCCN2C(=O)c2cccs2)on1 (stereo unspecified) | inactive | – |
| Cc1ccc(C(=O)Nc2nc3ccc(Cl)cc3s2)o1 | inactive | – |
| O=C1COc2ccc(S(=O)(=O)Nc3ccc(OC(F)(F)F)cc3)cc2N1 | inactive | – |

— PubChem BioAssay AID686971 (National Center for Advancing Translational Sciences (NCATS), 2013)
